# Data reported in PubChem BioAssay (NCI).
# This is part of a sample that, as a whole, favours compounds with a hit. Of some 83,000 tested, about 20% had one in any assay.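 Testing used 96-well plates and a 48-hour single-concentration exposure. Example: -40 means 40% of the starting cells died.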 Unmarked numbers belong to inactive results. Active and inactive are the calls of the source. How the source made its calls: active means growth percent below 10; inactive means the rest.
# Tests used:
# Assay in all cases: NCI-60 one-dose screen, 48 h (100 = growth as untreated, 0 = no growth, -100 = all killed)
# [1] = tested on: SK-MEL-2 melanoma; conditions: 10 µM unless noted
# [2] = tested on: EKVX NSCLC; conditions: 10 µM unless noted
# [3] = tested on: SN12C renal; conditions: 10 µM unless noted
# [4] = tested on: UO-31 renal; conditions: 10 µM unless noted
# [5] = tested on: TK-10 renal; conditions: 10 µM unless noted
# [6] = tested on: ACHN renal; conditions: 10 µM unless noted
# [7] = tested on: CAKI-1 renal; conditions: 10 µM
# [8] = tested on: CCRF-CEM leukemia; conditions: 10 µM unless noted
# [9] = tested on: MOLT-4 leukemia; conditions: 10 µM unless noted
# [10] = tested on: SR leukemia; conditions: 10 µM unless noted
# [11] = tested on: RPMI-8226 leukemia; conditions: 10 µM unless noted
# [12] = tested on: OVCAR-8 ovarian; conditions: 10 µM unless noted
# [13] = tested on: OVCAR-5 ovarian; conditions: 10 µM unless noted
# [14] = tested on: OVCAR-4 ovarian; conditions: 10 µM unless noted
# [15] = tested on: SK-OV-3 ovarian; conditions: 10 µM unless noted
# [16] = tested on: IGROV1 ovarian; conditions: 10 µM unless noted
# [17] = tested on: OVCAR-3 ovarian; conditions: 10 µM unless noted
# [18] = tested on: HS 578T breast; conditions: 10 µM unless noted
# [19] = tested on: NCI/ADR-RES ovarian; conditions: 10 µM unless noted
# [20] = tested on: A498 renal; conditions: 10 µM unless noted
Structure (SMILES),growth [1],growth [2],growth [3],growth [4],growth [5],growth [6],growth [7],growth [8],growth [9],growth [10],growth [11],growth [12],growth [13],growth [14],growth [15],growth [16],growth [17],growth [18],growth [19],growth [20]
Cn1cc(-c2nnc(N)nc2-c2cn(C)c3ccc(F)cc23)c2cc(F)ccc21,97%,101%,89.2%,82.6%,91.4%,100%,79.7%,100%,79.1%,85.6%,106%,89.6%,103%,97.4%,112%,101%,103%,90.8%,99.8%,–
C=C(C)[C@@H]1CC[C@]2(COS(C)(=O)=O)CC[C@]3(C)[C@H](CC[C@@H]4[C@@]5(C)CCCNC(C)(C)[C@@H]5CC[C@]43C)[C@@H]12,94.7%,89.2%,76%,81.5%,107%,99.2%,86.8%,71.4%,29.5%,-1.07% (active),44.9%,92.1%,92.5%,95.8%,107%,78.2%,92.2%,91.4%,92%,–
O=C(Nc1ccc(Cl)cc1)Nc1nc2ccc([N+](=O)[O-])cc2s1,-40.8% (active),4.04% (active),-0.314% (active),3.55% (active),-20.5% (active),0.28% (active),-16.5% (active),4.8% (active),-7.74% (active),-24.3% (active),–,6.03% (active),18.4%,-4.3% (active),-12.3% (active),14.7%,-26.6% (active),-15.8% (active),-6.91% (active),–
CCOC(=O)C1=C(C)Nc2nc3ccccc3n2C1c1cccc(Br)c1 (stereo not drawn),89.9%,80.2%,95.1%,73.7%,113%,88.9%,54.5%,–,69.3%,25.4%,–,96%,97.1%,88.9%,93.6%,77.4%,40.3%,79.1%,59%,–
IP(CCCSc1n(Cc2ccc3ccccc3c2)c(-c2ccccc2)c(-c2ccccc2)[n+]1Cc1ccc2ccccc2c1)(c1ccccc1)(c1ccccc1)c1ccccc1,2.52% (active),32%,57%,70.1%,66.9%,87.9%,77.6%,32.5%,46.7%,5.94% (active),14.8%,38.6%,58.5%,23.2%,–,23.9%,8.3% (active),67.1%,94.1%,–
COc1cc(/C=C/C(=O)c2ccc(NC(=O)COc3cccc4cccnc34)cc2)cc(OC)c1OC,96.5%,82%,75.4%,67.7%,147%,80.2%,84.8%,26.5%,41%,11.4%,12.9%,79.7%,128%,84.3%,118%,69.4%,47.9%,93.8%,71.7%,–
O=C(Nc1cccc(Cl)c1)Nc1nc2ccc(-c3cccc4ccccc34)cc2s1,82.6%,56.4%,53%,47.4%,74.7%,40.3%,37.9%,40.4%,41.5%,90%,–,42.9%,84%,20.4%,66.8%,55.2%,13.5%,72.9%,57.5%,–
c1ccc(-c2n(Cc3ccc4ccccc4c3)c3c4ccccc4c4ccccc4c3[n+]2Cc2ccc3ccccc3c2)cc1,-68.3% (active),-90.2% (active),-83.7% (active),-88% (active),-76.6% (active),-93.3% (active),-92.5% (active),-18.9% (active),-56% (active),-44.4% (active),-35.1% (active),-69.1% (active),-90.3% (active),–,-84.5% (active),-74.7% (active),-90.8% (active),-42.9% (active),-4.33% (active),–
COc1ccc(CN2C(=O)/C(=C/c3nc(CO)cs3)SC2=S)cc1,98.2%,100%,93%,67%,65.6%,99.6%,77%,61.1%,76.7%,33.8%,18.5%,96.7%,107%,107%,–,89.9%,80.8%,101%,97.8%,–
CCOC(=O)C1=C(C)Nc2nc3ccccc3n2C1c1ccccc1 (stereo not drawn),102%,94.4%,92.9%,84.9%,114%,73.7%,90.6%,94%,97.8%,68.9%,97.4%,96.6%,104%,83.7%,–,91.6%,90.9%,97.7%,92%,–
CC(=O)C1=NN(c2ccc(Cl)cc2)C(=O)CN1C,102%,95.7%,102%,93%,91.2%,99.4%,95.7%,–,107%,102%,115%,102%,95%,114%,113%,103%,123%,107%,105%,–
Nc1cc(F)ccc1NC(=O)c1ccc(NC(=O)C/C=C/c2cccnc2)cn1,9.74% (active),49.7%,20.1%,5.53% (active),22.3%,31.3%,–,15.1%,24.7%,24.6%,-3.11% (active),17.8%,21.4%,29.1%,34.9%,13.8%,27.4%,21.1%,20.4%,-13.2% (active)
CN(C)C(=O)c1ccccc1-n1cnc2ccccc2c1=O,107%,101%,92.7%,92.8%,97.6%,96.3%,90.1%,97.4%,102%,103%,–,103%,104%,106%,107%,99.9%,110%,108%,102%,–
C#CCOc1ccc(C(Nc2ccc(OC)cc2)c2nnnn2C2CCCCC2)cc1 (stereo not drawn),104%,87.4%,96.5%,80.4%,112%,97.3%,76.5%,–,91.4%,95.6%,–,95.2%,102%,103%,118%,91.6%,112%,95.2%,88.1%,–
CCCCCCNC(=O)Oc1ccc(/C(=C(/C)c2ccc(Cl)cc2)c2ccc(OCCN3CCCC3)cc2)cc1,78%,53.4%,50.4%,18.1%,86%,37.5%,55.3%,4.42% (active),–,–,-35.8% (active),56.8%,67.8%,54.6%,78.8%,32.6%,23.4%,61.1%,50.4%,–
CCNC(=NCCCN(C)C)N/C(N)=N/c1nc2ccccc2s1,92.9%,90.9%,82%,64.3%,100%,95.3%,–,82.3%,94.8%,55.1%,96.9%,90.9%,95.6%,107%,89.9%,91.1%,104%,92%,96.8%,111%
C#CCOc1ccc(C(Nc2cc(Cl)ccc2Cl)c2nnnn2C2CCCCC2)cc1 (stereo not drawn),95%,-8.05% (active),91.4%,62.5%,90.8%,92%,44.4%,85.8%,68.1%,87.6%,81.1%,91.3%,93.1%,–,100%,80.4%,95.6%,87.4%,80.2%,–
